Measurements: PubChem BioAssay (Tox21)
Several values for one entry are separate records, joined by “and”; a condition that tells them apart may be missing. Equal values may be shown once. Inconclusive results are not listed. A call without a number means that no potency is given here. Activity calls are given as the source filed them. Unless noted, calls follow the shape of the dose curve; as a rule, active = well fitted curve in the direction sought with a large enough effect in the repeat runs; inconclusive = weak or mixed curves; inactive = no such curve, though single readings can be large; an effect the other way counts as inactive or inconclusive.

What was measured:
[1] = qHTS assay to identify small molecule agonists of the RXR signaling pathway - cell viability counter screen (AID 1159529); also: nearly all actives have a fitted effect of over 50% in size; also: potency is read from the fitted curve at half-maximal effect
Method in brief: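 CellTiter-Glo luminescence gave viability in the wells also read for beta-lactamase. Cells (RXR-alpha-UAS-bla HEK 293T, 2% charcoal-stripped FBS medium) had 5 hr plating, then 16 hr compound exposure at 37 C; tetraoctyl ammonium bromide served as positive control.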

[2] = qHTS assay to identify small molecule antagonists of the retinoid acid receptor (RAR) signaling pathway - cell viability counter screen (AID 1159551); also: nearly all actives have a fitted effect of over 35% in size
Method in brief: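 In this counter screen, the RARE-luciferase line C3RL4 was exposed for 6 h at 37 C and 5% CO2 to compounds with retinol at 1 uM final. Cellular ATP, read by luminescence, served as the viability measure.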

[3] = qHTS assay to identify small molecule antagonists of the retinoic acid receptor (RAR) signaling pathway (AID 1159552; also: nearly all actives have a fitted effect of over 50% in size)
Method in brief: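 Luminescent RARE reporter read-out in C3RL4 cells: 6 hr co-treatment at 37 C of test compounds with retinol at 1 uM final. Cells plated overnight beforehand; luciferase reagent incubated 30 min at room temperature before reading.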

[4] = qHTS assay to identify small molecule antagonists of the estrogen related receptor (ERR) signaling pathway from Tox21 library - cell viability counter screen (AID 1224834); also: nearly all actives have a fitted effect of over 30% in size; also: potency is read from the fitted curve at half-maximal effect
Method in brief: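 Counter screen run in ERR cells (2,000 cells/well): cells pre-incubated 6 h, then treated with compounds for 17.5 h at 37 C. Fluorescence was read 30 min after CellTiter-Fluor addition.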

[5] = qHTS assay to identify small molecule agonists of the constitutive androstane receptor (CAR) signaling pathway - cell viability counter screen (AID 1224836); also: nearly all actives have a fitted effect of over 45% in size; also: potency is read from the fitted curve at half-maximal effect
Method in brief: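 Cell viability multiplexed with the CAR agonist screen: CellTiter-Fluor fluorescence after 23 hr at 37 C. HepG2-CYP2B6-hCAR cells got compounds at 15 concentrations with PK11195 at 0.75 uM final.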

[6] = qHTS assay to identify small molecule antagonists of the estrogen related receptor signaling pathway with the pleiotropic PPARgamma coactivator (PGC) from Tox21 10K library - cell viability counter screen (AID 1224840; active = well fitted cell-killing curve with a large enough effect in the repeat runs, not every such curve was filed as active; also: nearly all actives have a fitted effect of over 40% in size; also: potency is read from the fitted curve at half-maximal effect)
Method in brief: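 Readout: fluorescence intensity from CellTiter-Fluor after 30 min at 37 C/5% CO2. Preceded by 17.5 h treatment of PGC/ERR cells with DMSO-dissolved compounds, added 6 h post-seeding.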

[7] = qHTS assay to identify small molecule agonists of the estrogen related receptor signaling pathway with the pleiotropic PPARgamma coactivator (PGC) from Tox21 10K library (AID 1224842); also: nearly all actives have a fitted effect of over 15% in size
Method in brief: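 Luminescence from One-Glo (30 min, room temperature) measured after PGC/ERR cells had 18 h at 37 C with pinned compound (23 nL in DMSO). Cells had been seeded at 2,000 per well and pre-incubated 6 h.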

[8] = molecular target: Luciferin 4-monooxygenase (Photinus pyralis) (UniProt P08659); assay: qHTS assay to identify small molecule inhibitors of firefly luciferase (AID 1224835); also: nearly all actives have a fitted effect of over 25% in size; also: potency is read from the fitted curve at half-maximal effect
Luciferin 4-monooxygenase (Photinus pyralis), sequence (P08659 whole entry, looked up): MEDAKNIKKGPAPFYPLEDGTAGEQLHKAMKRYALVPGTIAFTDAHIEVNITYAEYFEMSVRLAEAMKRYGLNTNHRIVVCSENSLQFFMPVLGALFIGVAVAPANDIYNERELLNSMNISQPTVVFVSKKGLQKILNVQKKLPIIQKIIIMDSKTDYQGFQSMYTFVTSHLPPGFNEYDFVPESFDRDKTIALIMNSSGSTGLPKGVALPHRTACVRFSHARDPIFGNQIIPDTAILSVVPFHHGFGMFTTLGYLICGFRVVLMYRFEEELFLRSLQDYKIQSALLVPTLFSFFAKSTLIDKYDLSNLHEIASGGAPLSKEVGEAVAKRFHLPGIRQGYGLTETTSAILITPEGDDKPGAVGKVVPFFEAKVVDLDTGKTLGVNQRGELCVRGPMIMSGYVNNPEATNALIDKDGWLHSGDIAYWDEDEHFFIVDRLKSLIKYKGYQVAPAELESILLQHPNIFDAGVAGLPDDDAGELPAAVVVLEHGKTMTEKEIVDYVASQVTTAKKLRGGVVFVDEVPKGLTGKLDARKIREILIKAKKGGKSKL
Method in brief: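 Inhibition of purified Photinus luciferase is measured by luminescence. Substrate levels (D-luciferin, ATP) sit at their KM values. Each compound is tested in a concentration series.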

[9] = qHTS assay to identify small molecule antagonists of the constitutive androstane receptor (CAR) signaling pathway - cell viability counter screen (AID 1224837); also: nearly all actives have a fitted effect of over 45% in size; also: potency is read from the fitted curve at half-maximal effect
Method in brief: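 CITCO at 50 nM final was added alongside compounds (15 concentrations) to double-stable hCAR/CYP2B6-2.2kb HepG2 cells. Following 23 hr at 37 C, cell viability was quantified by CellTiter-Fluor fluorescence intensity.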

[10] = molecular target: Nuclear receptor subfamily 1 group I member 3 (Homo sapiens) (UniProt Q14994); assay: qHTS assay to identify small molecule antagonists of the constitutive androstane receptor (CAR) signaling pathway (AID 1224838); also: nearly all actives have a fitted effect of over 40% in size; also: potency is read from the fitted curve at half-maximal effect
Nuclear receptor subfamily 1 group I member 3 (Homo sapiens), sequence (Q14994 whole entry, looked up): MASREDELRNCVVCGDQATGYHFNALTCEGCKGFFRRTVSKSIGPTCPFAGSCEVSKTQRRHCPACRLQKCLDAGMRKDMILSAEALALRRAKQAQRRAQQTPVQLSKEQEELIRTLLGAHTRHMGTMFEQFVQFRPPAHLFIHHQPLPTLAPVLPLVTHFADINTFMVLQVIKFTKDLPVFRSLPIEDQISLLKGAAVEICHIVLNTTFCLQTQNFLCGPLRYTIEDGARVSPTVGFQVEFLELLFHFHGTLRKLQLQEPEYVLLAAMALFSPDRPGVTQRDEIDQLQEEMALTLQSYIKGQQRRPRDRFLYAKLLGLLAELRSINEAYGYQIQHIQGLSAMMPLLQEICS
Method in brief: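 Inhibition of CITCO-driven (50 nM final) CYP2B6 reporter expression is measured in HepG2 cells stably carrying hCAR. Fifteen compound concentrations are applied for 24 h at 37 C, followed by luciferase luminescence.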

[11] = molecular target: Nuclear receptor subfamily 1 group I member 3 (Homo sapiens) (UniProt Q14994); assay: qHTS assay to identify small molecule agonists of the constitutive androstane receptor (CAR) signaling pathway (AID 1224839); also: nearly all actives have a fitted effect of over 15% in size
Method in brief: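 Luminescent ONE-Glo read-out after 24 hr, 37 C exposure of double-stable HepG2-CYP2B6-hCAR reporter cells to a 15-point compound series, in the presence of 0.75 uM PK11195 (final).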

[12] = qHTS assay to identify small molecule antagonists of the estrogen related receptor signaling pathway with the pleiotropic PPARgamma coactivator (PGC) from Tox21 10K library (AID 1224841; call rule not given here; also: actives are mostly falling curves and most rising ones were filed inactive; nearly all actives have a fitted effect of over 50% in size; also: potency is read from the fitted curve at half-maximal effect)
Method in brief: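 One-Glo luminescence, measured after half an hour at room temperature, quantified reporter output of PGC/ERR cells. These had been plated at 2,000 per well, incubated 6 h, dosed with compounds in DMSO, then kept 18 h at 37 C.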

[13] = qHTS assay to identify small molecule agonists of the retinoic acid receptor (RAR) signaling pathway (AID 1159553); details: C3RL4 RARE luciferase reporter, agonist, 6 h; activation: at 73.3 µM (top of the series); also: potency is read from the fitted curve at half-maximal effect
Method in brief: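 In this cell-based screen, 1,000 C3RL4 cells per well were cultured overnight, dosed with test chemicals in DMSO for 6 hr, and assessed for RARE luciferase luminescence.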

| SMILES | Potency [1] | Potency [2] | Potency [3] | Potency [4] | Potency [5] | Potency [6] | Potency [7] | Potency [8] | Potency [9] | Potency [10] | Potency [11] | Potency [12] | Potency [13] |
| --- | --- | --- | --- | --- | --- | --- | --- | --- | --- | --- | --- | --- | --- |
| CC1=Nc2ccc3ccccc3c2C1(C)C | inactive | inactive | inactive | inactive | inactive | inactive | inactive |  |  |  |  |  |  |
| C[C@@H]1CC(=O)NN=C1c1ccc(NN=C(C#N)C#N)cc1 | inactive | inactive | inactive | 18.8 µM (active) and 13.3 µM (active) | 11.9 µM (active) | 26.6 µM (active) and 23.7 µM (active) | inactive | 5.49 µM (active) and 9.77 µM (active) | 11.9 µM (active) | 21.1 µM (active) | inactive | 4.73 µM (active) |  |
| CCC(C)COC(C)=O (stereo unspecified) | inactive | inactive | inactive | inactive | inactive | inactive | inactive | inactive | inactive |  |  |  |  |
| CC(=O)OCC[N+](C)(C)C | inactive | inactive | inactive | inactive | inactive | inactive |  | inactive | inactive | inactive | inactive |  |  |
| CC1CC(OC(=O)C(O)c2ccccc2)CC(C)(C)N1C (stereo unspecified) | inactive | inactive | inactive | inactive |  | inactive | inactive | inactive | inactive |  |  | inactive | inactive |
| Cc1cccc(O)c1N | inactive | inactive | inactive | 27.6 µM (active) |  | inactive | inactive | inactive |  |  | inactive |  | inactive |
| CCC(C)(C)OC | 48.8 µM (active) | inactive | inactive | inactive | inactive | inactive |  |  | inactive | inactive | inactive |  |  |
| c1cc(N(CC2CO2)CC2CO2)ccc1Cc1ccc(N(CC2CO2)CC2CO2)cc1 (stereo unspecified) | inactive | inactive | inactive | 43.3 µM (active) |  | 30.6 µM (active) | inactive |  | 54.5 µM (active) |  | inactive |  | 30.6 µM (active) |
| O=C(/C=C/c1ccccc1)OCCc1ccccc1 | inactive | inactive | inactive |  |  | inactive |  | 4.48 µM (active) | inactive | inactive |  |  | 2.73 µM (active) |
| CC1(C)[C@@H](OC(=O)CCC(=O)O)CC[C@]2(C)[C@H]3C(=O)C=C4[C@@H]5C[C@@](C)(C(=O)O)CC[C@]5(C)CC[C@@]4(C)[C@]3(C)CC[C@@H]12 | inactive | inactive | inactive | inactive | inactive | inactive |  | inactive | inactive | inactive | inactive | inactive | inactive |
| Cc1ccc(OC(=O)c2ccccc2O)cc1 | inactive | inactive | inactive | inactive | inactive | inactive |  | 6.33 µM (active) | inactive | inactive | inactive |  | 6.86 µM (active) |
